Measured values taken from PubChem BioAssay AID1159580 (chemical genetic matrix, 2015).
Out of some 5,500 compounds screened, about 2,000 (36%) were called active. Another 18% or so got no clear call; they are omitted. No stated cut-off is given here; in the data, active means normalized growth mostly below about 0.91 (no sharp cut-off); inconclusive means no clear call, values can overlap the other calls; inactive means mostly above about 0.92. The list shows a part of the results.

Assay: chemical genetic growth profiling, strain panel (AID 1159580);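 further: tested at 20 µM; growth read once vehicle control cultures reached saturation at 30 °C; 1 = growth at the plate median or of vehicle wells; lower values mean less growth of the strain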
Conditions: S. cerevisiae deletion strains, growth OD

Measured: normalized growth

C[C@H]1C2Cc3ccc(O)cc3[C@]1(C)CCN2CC1CC1
inactive: locus YAL040C, strain CLN3, active compounds read low 0.994 | locus YCL061C, strain MRC1 (second series), active compounds read low 1.01 | locus YDR150W, strain NUM1, active compounds read low 1 | locus YDR363W, strain ESC2, active compounds read low 1.02 | locus YER002W, strain NOP16, active compounds read low 0.988 | locus YGR078C, strain PAC10, active compounds read low 1.01 | locus YGR229C, strain SMI1, active compounds read low 1.05 | locus YNL153C, strain GIM3, active compounds read low 1.02 | locus YNL175C, strain NOP13, active compounds read low 1.02 | locus YNL197C, strain WHI3, active compounds read low 1.02 | locus YNL224C, strain SQS1, active compounds read low 1 | locus YNL322C, strain KRE1, active compounds read low 1.02 | locus YOR083W, strain WHI5 (second series), active compounds read low 1.04 | locus YPL055C, strain LGE1, active compounds read low 1.02 | locus YPL241C, strain CIN2, active compounds read low 1.01
